Screening results: PubChem BioAssay, Broad Institute
LGR2 antag = inhibitors of bursicon-induced LGR2 CRE-luciferase signal, primary screen, cell-based, HEK293, CRE-luciferase reporter, bursicon stimulation. Drosophila bursicon receptor LGR2 (rickets). bursicon-stimulated, 4 h. inhibition, % at 9.99 µM. hit rate 0.35% among 380,000. AID 720647, 2013;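 active = drop in luminescence signal, shown as inhibition above about 50% in the replicate tests, limit read from the data, passing the limit was not always enough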;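 also: agonist challenge used bursicon conditioned medium at about half maximal strength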
PAX8 inh HTS = inhibitors of PAX8-driven TPO luciferase reporter, primary screen, RMG-I cells, single concentration. SteadyGlo, 24 h. inhibition, % at 12.6 µM. hit rate 1.2% among 360,000. AID 652154, 2013;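 active = mean replicate inhibition at least 60% with every replicate also reaching 60%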;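 also: luciferase light reporting Pax8 driven TPO promoter activity; plate controls were median of neutral control wells for no effect and mitoxantrone controls for full effect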
EWS-Fli block = EWS/Fli-driven NR0B1 reporter inhibitors, primary screen, A673 cells, NR0B1 luciferase, luminescence, MLPCN library | viability-normalised | inhibition, % at 12.6 µM | hit rate 0.67% among 350,000;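 active = mean inhibition of at least 50% after viability correction, with every replicate also passing that limit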;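 also: firefly luciferase signal divided by Alamar Blue viability fluorescence both relative to DMSO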
MITF TRPM1 inh = inhibitors of MITF-dependent TRPM1 promoter reporter, primary screen, cell-based, SK-MEL-5, single point, luciferase; SK-MEL-5 TRPM1 promoter luciferase, 24 h; inhibition, % at 12.5 µM; hit rate 0.83% among 330,000; AID 488899, 2010;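 active = mean inhibition across replicates of 60% or more, whatever share of single replicates reaches that level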
Shn3 3UTR inh = reduction of Shn3 3'UTR firefly luciferase signal, primary screen, Schnurri-3 inhibitor project, cell-based, Clone20 osteoblasts, set 2 | hit rate 0.52% among 360,000 | Clone20 osteoblast Shn3 3'UTR firefly luciferase, 24 h | inhibition, % at 12.5 µM;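 active = mean inhibition of at least 75% with every replicate also reaching 75%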;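 also: 0% = median of neutral control wells and 100% = pilot-screen positive control compound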
LMP1 NFkB inh = EBV LMP1-driven NF-kappaB luciferase reporter inhibitors, primary screen, cell-based, luminescence, single point; hit rate 0.69% among 350,000; LMP1-induced NF-kappaB luciferase reporter cells; inhibition, % at 12.5 µM; AID 504558, 2011; in the data active = inhibition above about 41%;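 also: 0% = neutral control wells and 100% = reference inhibitor control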
Numbers without * were called inactive; x = not tested or not shown; ! = not active in a repeat. Shown are actives, neighbours in structure and some others; about 2.2% of the full set was active somewhere.

SMILES	LGR2 antag	PAX8 inh HTS	EWS-Fli block	MITF TRPM1 inh	Shn3 3UTR inh	LMP1 NFkB inh
COc1ccc2c3c([nH]c2c1)[C@H](CO)N(C(=O)CN1CCOCC1)CC31CCN(C(C)=O)CC1	-5	x	0	x	x	x
Cc1ccc(S(=O)(=O)N2CCCCC2)cc1NC(=O)Cn1ncc(Cl)c(Cl)c1=O	54*	99*	75*	101*	100*	-31
CC(C)=CCC/C(C)=C/CNC(=O)C[C@H]1C[C@H](C(=O)N2CCOCC2)[C@@]2(C)c3[nH]c4cc(CCC(=O)N(C)C)ccc4c3CCN2C1=O	-6	1	4	10	89*	6
O=C1C=CC(O)(c2cc(=O)c3c(O)cc(O)cc3o2)C=C1	89*	89*	73*	80*	97*	-65
CCC(=O)NC1=C(Cl)C(=O)C(NC(=O)CC)=C(Cl)C1=O	9	86*	25	23	17	11
O=C(Nc1ccccc1)N[C@@H]1CC[C@@H](CCn2cc(-c3ccccc3F)nn2)O[C@H]1CO	11	x	6	x	x	x
COc1ccc(S(=O)(=O)Nc2ccc3c(c2)CC(=O)N([C@H](C)CO)C[C@H](C)[C@@H](CN(C)S(=O)(=O)c2ccccc2)O3)cc1	-3	-4	10	x	x	x
CC(C)CC#Cc1ccc([C@@H]2[C@@H](CO)N3C(=O)CN(C(=O)Nc4cc(F)ccc4F)C[C@@H]23)cc1	-4	16	-3	x	x	x
Cc1c(OCC(=O)NC2CC(C)(C)NC(C)(C)C2)ccc2c3c(c(=O)oc12)CCC3	6	-5	-2	4	-23	-6
CCCCN(c1ccccc1)c1ncnc(N)c1[N+](=O)[O-]	17	x	-10	-20	-15	46*
C[C@@H]1CN([C@@H](C)CO)C(=O)c2cc(NC(=O)CCCCCC(=O)Nc3ccccc3N)ccc2O[C@@H](C)CCCCO[C@@H]1CN(C)C(=O)Nc1ccc(C(F)(F)F)cc1	-13	-1	17	x	x	x
C[C@@H]1CN([C@@H](C)CO)C(=O)c2cc(C#CCN(C)C)cnc2O[C@H]1CN(C)C(=O)c1cccc(F)c1	-12	x	-10	x	x	x
O=C(Cc1ccccn1)NCC[C@H]1CC[C@H](NC(=O)Nc2ccc(C(F)(F)F)cc2)[C@H](CO)O1	-23	69*	-9	x	x	x
Cn1c(-c2ccccc2)cc2ccccc21	8	-23	-12	-26	-1	-2
Cc1ccccc1NC(=O)/C=C/c1ccc([N+](=O)[O-])s1	x	x	x	92*	93*	-17
CCN(C(=O)CSc1nnc(Nc2cccc(C)c2C)s1)C1CCS(=O)(=O)C1 (configuration not stated)	x	2	-4	2	12	47*
O=C(O)CC1S/C(=N\N=C2CCCCCC2)N(c2ccccc2)C1=O (configuration not stated)	-21	5	7	-1	5	-4
COc1cccc(CNc2nc(NCC3CC3)nc3ccsc23)c1OC	0	17	15	x	82*	x
C[C@@H]1CN([C@H](C)CO)C(=O)c2cc(NC(=O)CCCN(C)C)ccc2O[C@@H]1CN(C)Cc1ccc2c(c1)OCO2	-1	x	x	x	x	x
COc1ccccc1-c1nnc2sc(-c3ccc(N(C)C)cc3)nn12	-6	29	60*	45	28	0
C[C@H](CO)N1C[C@H](C)[C@H](CN(C)S(=O)(=O)c2cn(C)cn2)Oc2ccc(NS(=O)(=O)c3cn(C)cn3)cc2C1=O	-5	-10	-5	x	x	x
C[C@@H]1CN([C@H](C)CO)S(=O)(=O)c2ccc(C3=CCCC3)cc2O[C@H]1CN(C)S(C)(=O)=O	-1	x	-1	x	x	x
COC(=O)C1=C(C)N(Cc2ccc(C(F)(F)F)cc2)C(=NCc2ccccc2)NC1c1ccccc1 (configuration not stated)	16	12	37	x	x	x
OC[C@H]1[C@@H](c2ccc(-c3ccc(F)cc3)cc2)[C@H]2CN(CCC(F)(F)F)CCCCN21	-13	-5	x	x	x	x
Cc1ccc(CCNC(=O)c2ccc(NC3=NC4CS(=O)(=O)CC4S3)cc2)cc1 (configuration not stated)	-7	15	-3	1	-11	-5
SMILES	LGR2 antag	PAX8 inh HTS	EWS-Fli block	MITF TRPM1 inh	Shn3 3UTR inh	LMP1 NFkB inh
COCCOC(=O)N1C(=O)[C@@]2(c3cc(C#CC4(O)CCCCCC4)ccc31)[C@H](c1ccc(OCCO)cc1)N1[C@H](c3ccccc3)[C@H](c3ccccc3)OC(=O)[C@H]1[C@@H]2C(=O)N1CCN(c2ncccn2)CC1	x	8	5	x	x	x
C[C@H](CO)N1C[C@H](C)[C@@H](CN(C)S(=O)(=O)c2ccccc2)OCCCC[C@H](C)Oc2ccc(NC(=O)Nc3ccc(F)cc3)cc2C1=O	-6	2	17	x	x	x
O=C(C1CC1)N1CC(=O)N2[C@H](C1)[C@H](c1ccc(C#Cc3cccc(F)c3)cc1)[C@@H]2CO	11	69*	2	x	x	x
COc1ccc(C(=O)Nc2nnc(-c3ccco3)s2)cc1	81*	x	x	34	37	22
C[C@@H]1CCCCO[C@H](CN(C)Cc2ccc(C(F)(F)F)cc2)[C@@H](C)CN([C@H](C)CO)C(=O)c2cc(NS(=O)(=O)c3ccccc3)ccc2O1	28	13	5	x	x	x
O=S(=O)(Nc1cccc(-c2cn3cccnc3n2)c1)c1ccc(Cl)cc1	-9	132*	-21	0	19	-24
CCC(=O)Nc1ccc2c(c1)C(=O)N(C)C[C@H](OC)[C@@H](C)CN(C(=O)CC1CC1)[C@H](C)CO2	4	x	-8	x	x	x
COc1ccc(-c2nc3ccc(C)cn3c2NCc2ccccc2)cc1SC1CCCCC1	x	x	x	-8	98*	-8
Cc1noc(C)c1NC(=O)N[C@@H]1C=C[C@@H](CC(=O)N2CCCCC2)O[C@@H]1CO	13	0	7	x	x	x
C[C@@H]1CCCCO[C@@H](CN(C)Cc2ccc(Cl)c(Cl)c2)[C@@H](C)CN([C@@H](C)CO)C(=O)c2cc(NC(=O)Nc3ccccc3)ccc2O1	14	81*	6	x	x	x
N#CC1=C(N)N2C(=C(C#N)C1c1cccc(Br)c1)Nc1ccccc12 (configuration not stated)	26	-8	36	51	88*	52*
O=C(Nc1sc2c(c1C(=O)O)CCCC2)c1ccc(F)cc1	-33	16	-352	x	-46	-9
Cc1cccc2sc(N(CCCN(C)C)C(=O)c3nc4ccccc4s3)nc12	-6	x	x	73*	14	7
O=C(N/N=C\c1ccc([N+](=O)[O-])s1)c1cncc(Br)c1	x	86*	-6	78*	4	13
OC(c1ccccc1)(c1ccccc1)C1CCN(CCCOc2cccc(Cl)c2)CC1	7	-8	16	x	x	x
O=C(C[C@H]1C[C@@H]2c3cc(NC(=O)NC4CCCCC4)ccc3O[C@@H]2[C@@H](CO)O1)NC1CCCC1	5	-2	-1	x	x	x
Cc1ccc(S(=O)(=O)c2ccc([N+](=O)[O-])cn2)cc1	65*	111*	61*	91*	95*	60*
O=C1C(Br)=C(c2ccccc2)C(c2ccccc2)=C1c1ccccc1	x	x	x	80*	98*	4
